Assay results reported in PubChem BioAssay (NCATS).
Records with an inconclusive call do not appear. Active and inactive are the calls of the source. Unless noted, calls follow the shape of the dose curve; as a rule, active = well fitted curve in the direction sought with a large enough effect; inconclusive = small, poorly fitted or top-dose-only effect, or another doubt; inactive = no such curve, though single readings can be large; an effect the other way counts as inactive or inconclusive.

Key:
[1] = target: Catechol O-methyltransferase (Homo sapiens) (UniProt P21964); test: Confirmatory Screen for Target Class Profiling of Small Molecule Inhibitors of Methyltransferases (AID 1745852; calls by dose curve; also: potency is read from the fitted curve at half-maximal effect; as to activity change, negative = inhibition: % is scaled to controls: 0 for no effect and ±100 for the full control effect); conditions: MTase-Glo luminescence, SAH detection, recombinant enzyme; measured here: COMT max response; stronger effect = lower value
[2] = target: Guanidinoacetate N-methyltransferase (Homo sapiens) (UniProt Q14353); test: as above; conditions: MTase-Glo luminescence, SAH detection, recombinant enzyme; activity change, negative = inhibition: at 57.3 µM (top of the series)
[3] = target: Nicotinamide N-methyltransferase (Homo sapiens) (UniProt P40261); test: as above; conditions: MTase-Glo luminescence, SAH detection, recombinant enzyme; measured here: NNMT max response; stronger effect = lower value
[4] = target: Phenylethanolamine N-methyltransferase (Homo sapiens) (UniProt P11086); test: as above; conditions: MTase-Glo luminescence, SAH detection, recombinant enzyme; measured here: PNMT max response; stronger effect = lower value
[5] = target: Metallo-beta-lactamase type 2 (Klebsiella pneumoniae) (UniProt C7C422); test: qHTS to identify inhibitors of the New Delhi Metallo-beta-lactamase (NDM): assay validation screen against the NCATS LOPAC Collection (AID 1794843); conditions: NDM-1 enzyme, nitrocefin hydrolysis, absorbance 485 nm; series mostly up to 38.4 µM; also: % is scaled to controls: 0 for no effect and ±100 for the full control effect
Summary of the method: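 Absorbance at 485 nm from nitrocefin turnover (50 uM solution added), read at plateau, gives the read-out. Compounds in DMSO were incubated first with 2 nM final NDM-1 in pH 7.0 HEPES buffer containing 1 uM ZnSO4 and 0.01% Tween20.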

[6] = NCATS anti-infectives library activity on HEK293 viability as a counter-qHTS vs the C. elegans viability qHTS (AID 1745854); conditions: HEK293 viability counter-screen; series mostly up to 41.8 µM;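 also: HEK293 cells exposed to compounds for 24 hr before the viability read; % is scaled to controls: 0 for no effect and ±100 for the full control effect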
Summary of the method: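 HEK293 cells (1,500/well) exposed 24 hr at 37C to 1:5 titrations, up to 41.7 uM final; counter-screen to a C. elegans viability qHTS. Viability by CellTiter-Glo luminescence after 10 min at room temperature; digitonin as control.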

[7] = NCATS anti-infectives library activity on the primary C. elegans qHTS viability assay (AID 1745855; calls by dose curve; also: potency is read from the fitted curve at half-maximal effect); conditions: C. elegans worm area imaging, day 7
Summary of the method: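 Viability read-out is GFP fluorescence of PE254-GFP-FLuc C. elegans, measured by laser cytometry (488 nm) at day 0, 3 and 7. Ten L1 worms per well were incubated 7 days at 21 °C with compounds and bacterial capsules in S medium.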

[8] = Viability counterscreen for antagonist of constitutive androstane receptor (CAR) against the NCATS DSHEA and TCM libraries (AID 1794837); conditions: CAR reporter cell line viability counterscreen, qHTS; series mostly up to 40 µM;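 also: compound exposure lasted 24 h before viability reading; 0% is about no effect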
Summary of the method: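 Cells: HepG2 line carrying CYP2B6 reporter and hCAR, seeded and attached 5 h. Then pin-transferred test substances plus agonist CITCO at 48 uM final; 24 h incubation; fluorogenic viability reagent, 1 h.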

[9] = Viability counterscreen for agonist of constitutive androstane receptor (CAR) against the NCATS DSHEA and TCM libraries (AID 1794838); conditions: HepG2 cell viability counterscreen, CAR agonist assay, co-treated with 0.75 µM CAR antagonist; series mostly up to 40 µM;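 also: HepG2 cells with CYP2B6 reporter and hCAR plus 0.75 µM PK11195 antagonist; 0% is about no effect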
Summary of the method: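 Cell health was measured as CellTiter-Fluor signal in HepG2-CYP2B6-hCAR cells treated for 24 h with substances alongside the hCAR antagonist PK11195 (0.75 uM final).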

[10] = HepG2 viability counterscreen (readout 2: ATP content) against the NCATS DSHEA and TCM libraries (AID 1794840); conditions: ATP content luminescence; series mostly up to 27.3 µM; also: 0% is about no effect
Summary of the method: (§1)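 Same wells read twice: first fluorescence from cleaved GF-AFC substrate (25 uM final, 30 min, 37C) for live-cell protease, then CellTiter-Glo luminescence after 30 min at room temperature for ATP. HepG2 cells were exposed ~24 h to substances.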

[11] = HepG2 viability counterscreen (readout 1: protease activity) against the NCATS DSHEA and TCM libraries (AID 1794841); conditions: qHTS concentration series; series mostly up to 27.3 µM;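 also: cells exposed to compounds for about 24 h before the protease read; 0% is about no effect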
Summary of the method: as §1

[12] = target: Nuclear receptor subfamily 1 group I member 3 (Homo sapiens) (UniProt Q14994); test: Primary qHTS for agonist of constitutive androstane receptor (CAR) against the NCATS DSHEA and TCM libraries (AID 1794839); conditions: CAR agonist reporter cells, qHTS luminescence, CAR antagonist co-added at 0.75 µM; series mostly up to 40 µM;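 also: HepG2 cells expressing human CAR with a CYP2B6 reporter plus PK11195 antagonist; luciferase reporter luminescence read with ONE-Glo; 0% is about no effect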
Summary of the method: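 qHTS, agonist mode: HepG2-CYP2B6-hCAR, 2,500 cells/well, 5 h attach; cpds + PK11195 0.75 µM final; 24 h, 37 °C, 5% CO2. Readouts: CellTiter-Fluor (405/540 nm), then ONE-Glo luminescence.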

Metallo-beta-lactamase type 2 (Klebsiella pneumoniae), sequence (C7C422 whole entry, looked up): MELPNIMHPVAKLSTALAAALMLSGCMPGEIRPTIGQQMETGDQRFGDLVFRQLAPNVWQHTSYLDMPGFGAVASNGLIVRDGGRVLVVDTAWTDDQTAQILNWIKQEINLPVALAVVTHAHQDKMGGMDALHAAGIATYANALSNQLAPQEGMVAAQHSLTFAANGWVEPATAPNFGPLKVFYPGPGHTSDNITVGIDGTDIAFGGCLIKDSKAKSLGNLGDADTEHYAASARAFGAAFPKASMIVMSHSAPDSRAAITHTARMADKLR
Phenylethanolamine N-methyltransferase (Homo sapiens), sequence (P11086 whole entry, looked up): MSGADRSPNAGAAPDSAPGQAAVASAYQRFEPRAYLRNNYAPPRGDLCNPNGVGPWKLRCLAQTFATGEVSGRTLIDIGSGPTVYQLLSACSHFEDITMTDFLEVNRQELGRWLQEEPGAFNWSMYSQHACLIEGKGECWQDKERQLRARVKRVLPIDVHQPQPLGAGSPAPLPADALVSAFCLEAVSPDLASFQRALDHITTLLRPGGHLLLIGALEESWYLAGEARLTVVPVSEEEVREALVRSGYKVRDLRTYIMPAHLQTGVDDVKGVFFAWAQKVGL
Nicotinamide N-methyltransferase (Homo sapiens), sequence (P40261 whole entry, looked up): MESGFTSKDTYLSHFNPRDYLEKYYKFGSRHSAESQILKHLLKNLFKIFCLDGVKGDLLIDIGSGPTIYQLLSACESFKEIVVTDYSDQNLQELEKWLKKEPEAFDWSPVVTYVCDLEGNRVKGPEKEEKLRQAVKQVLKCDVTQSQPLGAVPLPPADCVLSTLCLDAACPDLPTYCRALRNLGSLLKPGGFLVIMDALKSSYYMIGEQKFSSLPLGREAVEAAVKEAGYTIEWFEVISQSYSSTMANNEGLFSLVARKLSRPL
Catechol O-methyltransferase (Homo sapiens), sequence (P21964 whole entry, looked up): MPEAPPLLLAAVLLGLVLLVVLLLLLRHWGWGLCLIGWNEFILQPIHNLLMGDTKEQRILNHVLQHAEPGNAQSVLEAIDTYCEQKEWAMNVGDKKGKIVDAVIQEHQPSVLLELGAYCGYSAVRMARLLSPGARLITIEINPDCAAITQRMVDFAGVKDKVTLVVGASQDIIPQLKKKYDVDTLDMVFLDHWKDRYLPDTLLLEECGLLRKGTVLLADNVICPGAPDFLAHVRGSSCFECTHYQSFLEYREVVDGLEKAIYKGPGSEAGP
Nuclear receptor subfamily 1 group I member 3 (Homo sapiens), sequence (Q14994 whole entry, looked up): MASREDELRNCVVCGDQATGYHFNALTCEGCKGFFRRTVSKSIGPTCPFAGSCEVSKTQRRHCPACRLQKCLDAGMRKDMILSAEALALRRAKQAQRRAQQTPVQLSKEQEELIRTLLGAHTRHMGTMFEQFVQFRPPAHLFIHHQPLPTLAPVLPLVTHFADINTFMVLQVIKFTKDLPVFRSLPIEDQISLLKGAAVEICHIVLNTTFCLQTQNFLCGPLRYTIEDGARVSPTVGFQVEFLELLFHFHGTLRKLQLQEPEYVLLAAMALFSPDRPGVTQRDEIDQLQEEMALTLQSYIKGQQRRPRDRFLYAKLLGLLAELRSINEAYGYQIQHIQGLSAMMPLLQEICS

Question: What does the source list for `COc1ccc(NC(=O)/C=C/c2ccc(Cl)cc2)cc1`?
Answer: activity [1]: -21.5%; Potency [2]: 24.3 µM (active); activity [3]: -60.9%; activity [4]: -10.5%; Potency [5]: inactive

Question: For `CC(C)(NS(=O)(=O)c1ccc(Oc2ccc(F)cc2)cc1)C(=O)NO`, which Potency [5] is on record?
Answer: inactive

Question: With `COc1cc(OC)cc(-c2cc3cnc(N)nc3nc2NC(=O)NC(C)(C)C)c1` as the molecule, how does the Potency [5] read?
Answer: inactive

Question: For `Oc1ccccc1O`, which activity [1] is on record?
Answer: 160%

Question: What about the activity change, negative = inhibition [2] of the same molecule?
Answer: -2.32%

Question: What about the activity [3] of the same molecule?
Answer: -3.91%

Question: What about the activity [4] of the same molecule?
Answer: 8.37%

Question: What about the Potency [5] of the same molecule?
Answer: inactive

Question: For `NCCCCC(=O)O`, which Potency [5] is on record?
Answer: inactive

Question: For `Nc1nc2c(ncn2[C@@H]2O[C@H](CO)[C@@H](O)[C@@H]2O)c(=O)[nH]1`, which Potency [5] is on record?
Answer: inactive

Question: For `CCCCC#Cc1nc(NC)c2ncn([C@@H]3O[C@H](CO)[C@@H](O)[C@H]3O)c2n1`, which Potency [5] is on record?
Answer: inactive

Question: What does the source list for `COc1cc(OC)c(/C=C2/C(=O)Nc3ccccc32)c(OC)c1`?
Answer: activity [1]: -23%; Potency [2]: 27.3 µM (active); activity [3]: -28.2%; activity [4]: -34.5%; Potency [5]: inactive

Question: Which activity [1] does the source give for `NO` here?
Answer: 3.62%

Question: And the activity change, negative = inhibition [2]?
Answer: -5.54%

Question: What about the activity [3] of the same molecule?
Answer: -5.7%

Question: And the activity [4]?
Answer: 4.25%

Question: What about the Potency [5] of the same molecule?
Answer: inactive

Question: For `COc1ccccc1CNCCCCCCNCCCCCCCCNCCCCCCNCc1ccccc1OC`, which activity [1] is on record?
Answer: 5.14%

Question: What about the Potency [2] of the same molecule?
Answer: 0.153 µM (active)

Question: And the activity [3]?
Answer: -17.7%

Question: And the activity [4]?
Answer: 2.9%

Question: What about the Potency [5] of the same molecule?
Answer: inactive

Question: For `CC12C(=O)OC(=O)C1(C)C1CCC2O1` (centres undefined), which Potency [5] is on record?
Answer: inactive

Question: For `CCCCCCCCCCCCCCCCCCN(CCCCCCCCCCCCCCCCCC)CCCN(CCO)CCO`, which Potency [5] is on record?
Answer: inactive

Question: With `CC(C)(C)c1ccc(S(=O)(=O)/C=C/C#N)cc1` as the molecule, how does the activity [1] read?
Answer: 0.864%

Question: And the activity change, negative = inhibition [2]?
Answer: -1.56%

Question: And the activity [3]?
Answer: -4.25%

Question: What about the activity [4] of the same molecule?
Answer: 5.53%

Question: What about the Potency [5] of the same molecule?
Answer: inactive

Question: Which outcome [6] does the source give for `CC(C(=O)O)c1ccc(C(=O)c2cccs2)cc1` (centres undefined) here?
Answer: inactive

Question: With `N=c1ccn2c(n1)O[C@H]1[C@H](O)[C@@H](CO)O[C@H]12` as the molecule, how does the outcome [6] read?
Answer: inactive

Question: What about the Potency [5] of the same molecule?
Answer: inactive

Question: For `C=CC(C)=C[C@@]1(C)SC(=O)C(C)=C1O`, which Potency [5] is on record?
Answer: inactive

Question: With `NC[C@H]1O[C@@H](n2cnc3c(N)ncnc32)[C@H](O)[C@@H]1O` as the molecule, how does the Potency [5] read?
Answer: inactive

Question: Which results are given for `Fc1ccc(C(OCCCc2cnc[nH]2)c2ccc(F)cc2)cc1`?
Answer: activity [1]: 0.59%; activity change, negative = inhibition [2]: 7.35%; activity [3]: -23.2%; activity [4]: -0.346%; Potency [5]: inactive

Question: What does the source list for `COc1ccc(Br)cc1S(=O)(=O)NC(=O)/C=C/c1ccccc1Cc1ccc2ccccc2c1`?
Answer: activity [1]: 3.65%; activity change, negative = inhibition [2]: -3.05%; activity [3]: -14.5%; activity [4]: 0.509%; Potency [5]: inactive

Question: Which Potency [5] does the source give for `CNC(=O)[C@H]1O[C@@H](n2cnc3c(NCc4ccc(N)cc4)ncnc32)[C@H](O)[C@@H]1O` here?
Answer: inactive

Question: For `O=Nc1ccc2oc(=O)ccc2c1`, which activity [1] is on record?
Answer: 0.573%

Question: What about the activity change, negative = inhibition [2] of the same molecule?
Answer: 3.53%

Question: What about the activity [3] of the same molecule?
Answer: -0.856%

Question: What about the activity [4] of the same molecule?
Answer: 5.38%

Question: What about the Potency [5] of the same molecule?
Answer: inactive

Question: Which activity [1] does the source give for `O=C(O)CNC(=O)C(CS)Cc1ccccc1` (centres undefined) here?
Answer: 9.44%

Question: And the activity change, negative = inhibition [2]?
Answer: 4.59%

Question: What about the activity [3] of the same molecule?
Answer: 2.86%

Question: What about the activity [4] of the same molecule?
Answer: 8.57%

Question: What about the Potency [5] of the same molecule?
Answer: inactive

Question: Which Potency [5] does the source give for `CC(=O)SCC[N+](C)(C)C` here?
Answer: inactive

Question: With `CC[C@@H](C)[C@H]1O[C@]2(CC[C@H]1C)C[C@@H]1C[C@@H](CC=C(C)[C@@H](O[C@H]3C[C@H](OC)[C@@H](O[C@H]4C[C@H](OC)[C@@H](O)[C@H](C)O4)[C@H](C)O3)[C@@H](C)C=CC=C3CO[C@@H]4[C@H](O)C(C)=C[C@@H](C(=O)O1)[C@]34O)O2` as the molecule, how does the Potency [5] read?
Answer: inactive

Question: Which activity [1] does the source give for `COc1ccc(/C=C2\COc3ccc(C)cc3C2=O)cc1O` here?
Answer: 3.43%

Question: And the activity change, negative = inhibition [2]?
Answer: -4.7%

Question: What about the activity [3] of the same molecule?
Answer: -20.1%

Question: And the activity [4]?
Answer: 4.48%

Question: What about the Potency [5] of the same molecule?
Answer: inactive

Question: For `CC[C@@H](C)[C@H]1O[C@]2(CC[C@@H]1C)C[C@@H]1C[C@@H](C/C=C(\C)[C@@H](O[C@H]3C[C@H](OC)[C@@H](O[C@H]4C[C@H](OC)[C@@H](O)[C@H](C)O4)[C@H](C)O3)[C@@H](C)/C=C/C=C3\CO[C@@H]4[C@H](O)C(C)=C[C@@H](C(=O)O1)[C@]34O)O2`, which outcome [6] is on record?
Answer: inactive

Question: What about the Potency [7] of the same molecule?
Answer: 0.0058 µM (active)

Question: Which outcome [6] does the source give for `CCCCCCOc1ccccc1C(N)=O` here?
Answer: inactive

Question: For `C[S+](CC[C@H](N)C(=O)O)C[C@H]1O[C@@H](n2cnc3c(N)ncnc32)[C@H](O)[C@@H]1O` (some centres undefined), which outcome [8] is on record?
Answer: inactive

Question: And the outcome [9]?
Answer: inactive

Question: And the outcome [10]?
Answer: inactive

Question: And the outcome [11]?
Answer: inactive

Question: Which outcome [8] does the source give for `O=C(O)c1cc(O)c(O)c(O)c1` here?
Answer: inactive

Question: What about the outcome [9] of the same molecule?
Answer: inactive

Question: And the outcome [12]?
Answer: inactive

Question: And the outcome [10]?
Answer: inactive

Question: What about the outcome [11] of the same molecule?
Answer: inactive

Question: What does the source list for `O=C1NCc2c1c1c3ccccc3[nH]c1c1[nH]c3ccccc3c21`?
Answer: activity [1]: -23.6%; Potency [2]: 17.2 µM (active); activity [3]: -25.9%; activity [4]: -28.7%; Potency [5]: inactive

Question: Which activity [1] does the source give for `COC1=C(OC)C(=O)c2ccccc2C1=O` here?
Answer: -44.1%

Question: And the Potency [2]?
Answer: 19.3 µM (active)

Question: And the activity [3]?
Answer: -23.6%

Question: What about the activity [4] of the same molecule?
Answer: -70.6%

Question: What about the Potency [5] of the same molecule?
Answer: inactive

Question: For `CNc1ncnc2c1ncn2[C@@H]1O[C@H](CO)[C@@H](O)[C@H]1O`, which outcome [6] is on record?
Answer: inactive

Question: For `CN(C)C(N)=NCCC[C@H](N)C(=O)O`, which Potency [5] is on record?
Answer: inactive
